We go through one sequence from article PMC7862700, “An all-to-all approach to the identification of sequence-specific readers for epigenetic DNA modifications on cytosine”.

Common to all, as to assay: DAPPL (digital affinity profiling via proximity ligation, sequencing); 10 mM Tris-HCl pH 7.5, 50 mM NaCl, 1 mM DTT, 4% glycerol, room temperature, 30 min; GST-TFs on glutathione beads, 16-mer random dsDNA library, 0.1% formaldehyde crosslink after washing; high values mean tight binding
One experiment concerns the target T1, FEV (Homo sapiens, UniProt Q99581 1-238).
T1 sequence: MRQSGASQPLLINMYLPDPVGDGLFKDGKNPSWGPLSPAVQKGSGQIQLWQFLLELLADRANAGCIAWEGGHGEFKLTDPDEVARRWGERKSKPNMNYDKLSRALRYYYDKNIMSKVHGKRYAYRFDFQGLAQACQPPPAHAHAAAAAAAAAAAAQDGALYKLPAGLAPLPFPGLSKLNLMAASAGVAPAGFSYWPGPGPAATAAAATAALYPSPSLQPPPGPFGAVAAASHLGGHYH
The note with it: protein: recombinant; tags: N-terminal GST; dsDNA, one strand shown. A digest of the protocol:
(§1)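 Pools were built from human transcription factors expressed in yeast as GST fusions, captured on glutathione beads and DNA-barcoded, along with a tag-only sample. Incubation with 200 nmole of a 16-mer random double-stranded DNA library lasted 30 min at room temperature in Tris/NaCl/DTT/glycerol buffer, and was followed by washing, 0.1% formaldehyde crosslinking, proximity ligation, PCR amplification and Illumina NextSeq500 sequencing. Binding signal is the quotient of each hexamer's read frequency for a factor and its frequency for the tag-only sample.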

The target in a further experiment is ETV5 (Homo sapiens, UniProt P41161 1-510). The note with it: protein: recombinant; tags: N-terminal GST; dsDNA, one strand shown. A digest of the protocol: as §1
Sequence of ETV5 (P41161 whole entry): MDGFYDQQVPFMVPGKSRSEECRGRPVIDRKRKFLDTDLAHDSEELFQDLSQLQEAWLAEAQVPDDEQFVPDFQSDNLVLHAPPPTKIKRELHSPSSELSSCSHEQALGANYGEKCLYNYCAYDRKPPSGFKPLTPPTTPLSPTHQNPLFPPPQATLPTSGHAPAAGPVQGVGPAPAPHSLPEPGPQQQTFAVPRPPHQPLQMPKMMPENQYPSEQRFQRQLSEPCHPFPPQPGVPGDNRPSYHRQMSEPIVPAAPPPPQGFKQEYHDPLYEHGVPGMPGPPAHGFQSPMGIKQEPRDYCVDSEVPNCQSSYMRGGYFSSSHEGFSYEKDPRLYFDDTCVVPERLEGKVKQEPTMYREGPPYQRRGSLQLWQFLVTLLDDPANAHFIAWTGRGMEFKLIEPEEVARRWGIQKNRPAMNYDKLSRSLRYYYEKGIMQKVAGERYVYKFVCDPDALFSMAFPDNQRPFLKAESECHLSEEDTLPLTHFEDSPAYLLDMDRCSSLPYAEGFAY
For the next experiment, the target named is HSF1 (Homo sapiens, UniProt Q00613 1-529). The note with it: protein: recombinant; tags: N-terminal GST; chain copies: 3; dsDNA, one strand shown. A digest of the protocol: as §1
Sequence of HSF1 (Q00613 whole entry): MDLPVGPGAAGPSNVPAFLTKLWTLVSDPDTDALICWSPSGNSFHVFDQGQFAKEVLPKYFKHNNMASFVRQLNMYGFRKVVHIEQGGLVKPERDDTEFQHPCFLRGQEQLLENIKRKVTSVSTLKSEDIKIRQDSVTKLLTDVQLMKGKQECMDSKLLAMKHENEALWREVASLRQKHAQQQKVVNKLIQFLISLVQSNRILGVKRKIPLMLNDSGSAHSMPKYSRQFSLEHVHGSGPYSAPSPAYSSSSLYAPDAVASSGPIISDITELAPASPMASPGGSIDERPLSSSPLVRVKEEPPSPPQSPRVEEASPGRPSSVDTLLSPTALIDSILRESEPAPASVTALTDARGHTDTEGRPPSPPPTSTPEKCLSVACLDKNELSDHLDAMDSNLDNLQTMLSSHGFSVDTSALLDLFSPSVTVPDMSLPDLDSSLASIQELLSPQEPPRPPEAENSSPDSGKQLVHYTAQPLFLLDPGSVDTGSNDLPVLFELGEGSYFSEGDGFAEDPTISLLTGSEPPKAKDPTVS
In the next experiment the target is T2, SPIC (Homo sapiens, UniProt Q8N5J4 1-248).
T2 sequence: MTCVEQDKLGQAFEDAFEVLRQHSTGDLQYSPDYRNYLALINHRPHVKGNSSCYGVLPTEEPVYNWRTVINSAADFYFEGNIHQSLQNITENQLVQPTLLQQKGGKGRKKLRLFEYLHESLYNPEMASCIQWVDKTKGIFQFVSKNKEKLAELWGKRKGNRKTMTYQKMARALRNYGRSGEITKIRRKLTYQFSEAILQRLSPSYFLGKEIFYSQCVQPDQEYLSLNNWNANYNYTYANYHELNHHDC
The conditions noted are these: protein: recombinant; tags: N-terminal GST; dsDNA, one strand shown. A digest of the protocol:
as §1

A further experiment has as its target ELF4 (Homo sapiens, UniProt Q99607 1-663). The conditions noted are these: protein: recombinant; tags: N-terminal GST; dsDNA, one strand shown. The gist of the method: as §1
For a further experiment, the target named is T3, ELK4 (Homo sapiens, UniProt P28324-2 1-405).
T3 sequence: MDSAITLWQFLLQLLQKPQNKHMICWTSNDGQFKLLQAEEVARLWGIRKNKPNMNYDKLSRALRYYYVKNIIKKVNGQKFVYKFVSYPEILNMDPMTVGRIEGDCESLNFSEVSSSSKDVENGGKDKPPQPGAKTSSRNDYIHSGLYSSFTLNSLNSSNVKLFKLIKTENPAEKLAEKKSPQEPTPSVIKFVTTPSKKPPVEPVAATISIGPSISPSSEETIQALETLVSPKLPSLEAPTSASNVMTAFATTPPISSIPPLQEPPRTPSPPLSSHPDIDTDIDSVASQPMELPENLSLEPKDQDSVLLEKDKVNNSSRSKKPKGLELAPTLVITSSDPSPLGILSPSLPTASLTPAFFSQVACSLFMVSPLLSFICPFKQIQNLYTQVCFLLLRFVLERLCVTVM
The note with it: protein: recombinant; tags: N-terminal GST; dsDNA, one strand shown. A digest of the protocol:
as §1

The target of the next experiment is T4, ETV2 (Homo sapiens, UniProt O00321 1-342).
T4 sequence: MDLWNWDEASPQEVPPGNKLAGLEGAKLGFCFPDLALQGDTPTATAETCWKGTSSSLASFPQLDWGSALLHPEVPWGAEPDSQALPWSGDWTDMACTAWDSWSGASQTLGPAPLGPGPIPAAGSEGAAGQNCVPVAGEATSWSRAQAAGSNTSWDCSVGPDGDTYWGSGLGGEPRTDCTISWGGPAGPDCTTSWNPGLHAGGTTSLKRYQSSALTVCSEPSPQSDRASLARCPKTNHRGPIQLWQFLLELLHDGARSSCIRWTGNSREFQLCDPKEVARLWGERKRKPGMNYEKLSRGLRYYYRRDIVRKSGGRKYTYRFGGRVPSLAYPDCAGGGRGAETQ
The note with it: protein: recombinant; tags: N-terminal GST; dsDNA, one strand shown. A digest of the protocol: as §1

Another experiment addresses T5, ELF3 (Homo sapiens, UniProt P78545 1-371).
T5 sequence: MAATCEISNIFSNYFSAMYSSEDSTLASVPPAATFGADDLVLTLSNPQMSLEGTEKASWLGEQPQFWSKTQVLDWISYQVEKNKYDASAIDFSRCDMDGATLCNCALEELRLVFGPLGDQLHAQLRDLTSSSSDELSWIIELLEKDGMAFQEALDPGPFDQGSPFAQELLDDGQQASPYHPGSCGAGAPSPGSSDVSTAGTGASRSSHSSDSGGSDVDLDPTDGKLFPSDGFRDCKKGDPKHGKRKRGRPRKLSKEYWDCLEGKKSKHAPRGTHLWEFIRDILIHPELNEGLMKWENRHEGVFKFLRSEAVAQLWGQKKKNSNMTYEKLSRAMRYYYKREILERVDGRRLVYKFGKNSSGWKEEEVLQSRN
The note with it: protein: recombinant; tags: N-terminal GST; dsDNA, one strand shown. The gist of the method: as §1

A further experiment concerns the target CRX (Homo sapiens, UniProt O43186 1-299). The conditions noted are these: protein: recombinant; tags: N-terminal GST; dsDNA, one strand shown. The gist of the method:
as §1

A further experiment has as its target ETV1 (Homo sapiens, UniProt P50549 1-477). The note with it: protein: recombinant; tags: N-terminal GST; dsDNA, one strand shown. The gist of the method: as §1
For another experiment, the target named is T6, ERF (Homo sapiens, UniProt P50548 1-548).
T6 sequence: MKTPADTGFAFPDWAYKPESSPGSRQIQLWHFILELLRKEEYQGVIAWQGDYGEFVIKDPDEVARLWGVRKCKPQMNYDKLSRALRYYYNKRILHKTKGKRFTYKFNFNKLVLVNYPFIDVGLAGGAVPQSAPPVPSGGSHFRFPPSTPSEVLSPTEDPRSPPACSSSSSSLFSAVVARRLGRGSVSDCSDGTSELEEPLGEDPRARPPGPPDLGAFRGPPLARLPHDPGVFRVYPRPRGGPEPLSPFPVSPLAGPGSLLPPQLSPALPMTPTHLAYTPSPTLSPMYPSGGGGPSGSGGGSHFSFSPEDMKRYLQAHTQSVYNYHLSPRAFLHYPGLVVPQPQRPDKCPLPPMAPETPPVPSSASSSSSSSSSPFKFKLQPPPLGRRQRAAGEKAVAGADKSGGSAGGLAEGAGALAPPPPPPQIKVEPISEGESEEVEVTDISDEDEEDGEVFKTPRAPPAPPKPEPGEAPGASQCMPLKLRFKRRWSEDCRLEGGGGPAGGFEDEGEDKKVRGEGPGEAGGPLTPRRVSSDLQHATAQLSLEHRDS
The note with it: protein: recombinant; tags: N-terminal GST; dsDNA, one strand shown. The gist of the method: as §1

A further experiment has as its target T7, ETV3L (Homo sapiens, UniProt Q6ZN32 1-361).
T7 sequence: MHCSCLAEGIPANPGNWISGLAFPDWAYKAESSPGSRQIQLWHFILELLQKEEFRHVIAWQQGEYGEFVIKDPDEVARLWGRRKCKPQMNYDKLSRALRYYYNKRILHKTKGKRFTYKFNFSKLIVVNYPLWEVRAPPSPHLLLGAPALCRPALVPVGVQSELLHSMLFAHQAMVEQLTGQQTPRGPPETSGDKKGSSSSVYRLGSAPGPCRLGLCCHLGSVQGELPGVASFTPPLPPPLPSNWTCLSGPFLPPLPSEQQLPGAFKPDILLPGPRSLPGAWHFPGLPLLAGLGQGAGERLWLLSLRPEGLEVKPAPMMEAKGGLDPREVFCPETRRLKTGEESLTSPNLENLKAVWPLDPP
The conditions noted are these: protein: recombinant; tags: N-terminal GST; dsDNA, one strand shown. A digest of the protocol:
as §1

The next experiment has as its target T8, ETS2 (Homo sapiens, UniProt P15036 1-469).
T8 sequence: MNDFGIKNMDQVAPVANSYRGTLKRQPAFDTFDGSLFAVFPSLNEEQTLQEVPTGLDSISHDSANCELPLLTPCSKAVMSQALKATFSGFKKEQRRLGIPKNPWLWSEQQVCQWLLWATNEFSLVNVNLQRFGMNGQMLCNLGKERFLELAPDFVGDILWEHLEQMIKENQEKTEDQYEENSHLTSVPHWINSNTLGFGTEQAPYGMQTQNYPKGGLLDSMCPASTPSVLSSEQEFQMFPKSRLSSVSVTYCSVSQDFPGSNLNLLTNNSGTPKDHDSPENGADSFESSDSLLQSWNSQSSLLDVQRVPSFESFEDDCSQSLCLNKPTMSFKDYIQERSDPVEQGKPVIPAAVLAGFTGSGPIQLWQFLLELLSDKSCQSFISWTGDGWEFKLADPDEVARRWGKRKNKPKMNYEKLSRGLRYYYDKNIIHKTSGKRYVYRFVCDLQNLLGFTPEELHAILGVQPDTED
The note with it: protein: recombinant; tags: N-terminal GST; dsDNA, one strand shown. The gist of the method: as §1

Another experiment deals with T9, SPDEF (Homo sapiens, UniProt O95238 1-335).
T9 sequence: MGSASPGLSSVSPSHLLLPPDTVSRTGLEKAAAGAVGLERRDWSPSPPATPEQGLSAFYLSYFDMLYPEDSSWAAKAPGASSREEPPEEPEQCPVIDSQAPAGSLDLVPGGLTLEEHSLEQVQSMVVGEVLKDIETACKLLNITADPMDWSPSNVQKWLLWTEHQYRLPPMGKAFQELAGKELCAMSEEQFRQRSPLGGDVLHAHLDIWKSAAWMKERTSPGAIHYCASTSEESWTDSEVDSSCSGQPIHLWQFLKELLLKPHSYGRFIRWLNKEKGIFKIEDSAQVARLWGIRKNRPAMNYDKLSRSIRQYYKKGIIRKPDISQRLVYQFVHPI
The note with it: protein: recombinant; tags: N-terminal GST; dsDNA, one strand shown. The gist of the method: as §1

The target of the next experiment is T10, ETV7 (Homo sapiens, UniProt Q9Y603 1-341).
T10 sequence: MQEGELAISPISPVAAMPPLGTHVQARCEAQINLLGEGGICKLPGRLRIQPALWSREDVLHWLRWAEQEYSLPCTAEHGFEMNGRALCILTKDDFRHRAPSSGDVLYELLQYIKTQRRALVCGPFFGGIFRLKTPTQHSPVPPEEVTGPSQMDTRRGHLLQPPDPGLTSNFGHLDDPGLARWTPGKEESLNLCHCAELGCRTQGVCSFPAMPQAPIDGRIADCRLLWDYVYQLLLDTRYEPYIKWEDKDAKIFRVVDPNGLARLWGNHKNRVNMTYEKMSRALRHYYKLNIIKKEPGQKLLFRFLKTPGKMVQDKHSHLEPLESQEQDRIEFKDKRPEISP
The conditions noted are these: protein: recombinant; tags: N-terminal GST; dsDNA, one strand shown. A digest of the protocol:
as §1

For the next experiment, the target named is T11, ELF5 (Homo sapiens, UniProt Q9UKW6-2 1-255).
T11 sequence: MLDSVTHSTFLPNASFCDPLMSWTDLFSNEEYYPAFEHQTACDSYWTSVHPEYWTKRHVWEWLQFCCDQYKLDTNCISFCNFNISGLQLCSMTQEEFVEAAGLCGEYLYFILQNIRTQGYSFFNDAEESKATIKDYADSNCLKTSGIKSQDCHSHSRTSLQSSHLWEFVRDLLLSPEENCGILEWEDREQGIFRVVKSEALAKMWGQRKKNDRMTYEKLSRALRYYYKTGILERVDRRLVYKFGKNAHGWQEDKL
The note with it: protein: recombinant; tags: N-terminal GST; dsDNA, one strand shown. A digest of the protocol:
as §1

A further experiment concerns the target T12, ETV3 (Homo sapiens, UniProt P41162-2 1-143).
T12 sequence: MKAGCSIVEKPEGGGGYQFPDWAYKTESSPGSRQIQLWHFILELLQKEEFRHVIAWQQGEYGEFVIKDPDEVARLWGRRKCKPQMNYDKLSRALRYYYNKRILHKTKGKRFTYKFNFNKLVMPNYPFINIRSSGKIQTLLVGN
The conditions noted are these: protein: recombinant; tags: N-terminal GST; dsDNA, one strand shown. A digest of the protocol: as §1

For the next experiment, the target named is ETV6 (Homo sapiens, UniProt P41212 1-452). The conditions noted are these: protein: recombinant; tags: N-terminal GST; dsDNA, one strand shown. A digest of the protocol: as §1
Sequence of ETV6 (P41212 whole entry): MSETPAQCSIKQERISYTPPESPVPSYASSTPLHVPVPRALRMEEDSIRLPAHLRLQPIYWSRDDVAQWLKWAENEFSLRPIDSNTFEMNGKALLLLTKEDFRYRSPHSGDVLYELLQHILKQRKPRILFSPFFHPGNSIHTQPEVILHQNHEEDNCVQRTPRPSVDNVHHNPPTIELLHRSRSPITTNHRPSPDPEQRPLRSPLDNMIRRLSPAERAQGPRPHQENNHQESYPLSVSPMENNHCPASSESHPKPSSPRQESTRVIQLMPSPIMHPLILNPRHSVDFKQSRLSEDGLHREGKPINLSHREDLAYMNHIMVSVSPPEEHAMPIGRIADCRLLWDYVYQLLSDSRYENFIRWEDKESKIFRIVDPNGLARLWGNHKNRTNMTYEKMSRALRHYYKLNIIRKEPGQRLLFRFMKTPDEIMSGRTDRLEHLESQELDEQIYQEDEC

Sequence of CRX (O43186 whole entry): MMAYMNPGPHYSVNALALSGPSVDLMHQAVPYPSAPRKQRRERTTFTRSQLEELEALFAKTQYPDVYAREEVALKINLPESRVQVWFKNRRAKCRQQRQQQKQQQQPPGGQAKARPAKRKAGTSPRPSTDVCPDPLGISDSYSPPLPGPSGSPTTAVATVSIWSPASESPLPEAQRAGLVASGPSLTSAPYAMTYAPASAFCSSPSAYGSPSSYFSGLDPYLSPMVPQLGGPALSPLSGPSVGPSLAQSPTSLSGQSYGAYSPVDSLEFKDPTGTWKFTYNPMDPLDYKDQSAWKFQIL
Sequence of ETV1 (P50549 whole entry): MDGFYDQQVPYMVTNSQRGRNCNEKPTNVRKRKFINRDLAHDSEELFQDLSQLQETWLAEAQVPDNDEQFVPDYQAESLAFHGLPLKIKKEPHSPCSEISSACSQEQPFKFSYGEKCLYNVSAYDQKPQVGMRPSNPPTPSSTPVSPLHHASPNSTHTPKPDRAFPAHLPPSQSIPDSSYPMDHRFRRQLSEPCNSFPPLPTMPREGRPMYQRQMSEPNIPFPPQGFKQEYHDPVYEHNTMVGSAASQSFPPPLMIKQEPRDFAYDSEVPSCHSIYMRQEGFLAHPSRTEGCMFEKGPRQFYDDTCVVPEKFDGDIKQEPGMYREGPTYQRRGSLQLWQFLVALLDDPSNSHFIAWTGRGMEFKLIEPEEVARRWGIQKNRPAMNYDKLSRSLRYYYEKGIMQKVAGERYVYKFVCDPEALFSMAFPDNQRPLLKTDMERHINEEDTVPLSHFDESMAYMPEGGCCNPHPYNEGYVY
Sequence of ELF4 (Q99607 whole entry): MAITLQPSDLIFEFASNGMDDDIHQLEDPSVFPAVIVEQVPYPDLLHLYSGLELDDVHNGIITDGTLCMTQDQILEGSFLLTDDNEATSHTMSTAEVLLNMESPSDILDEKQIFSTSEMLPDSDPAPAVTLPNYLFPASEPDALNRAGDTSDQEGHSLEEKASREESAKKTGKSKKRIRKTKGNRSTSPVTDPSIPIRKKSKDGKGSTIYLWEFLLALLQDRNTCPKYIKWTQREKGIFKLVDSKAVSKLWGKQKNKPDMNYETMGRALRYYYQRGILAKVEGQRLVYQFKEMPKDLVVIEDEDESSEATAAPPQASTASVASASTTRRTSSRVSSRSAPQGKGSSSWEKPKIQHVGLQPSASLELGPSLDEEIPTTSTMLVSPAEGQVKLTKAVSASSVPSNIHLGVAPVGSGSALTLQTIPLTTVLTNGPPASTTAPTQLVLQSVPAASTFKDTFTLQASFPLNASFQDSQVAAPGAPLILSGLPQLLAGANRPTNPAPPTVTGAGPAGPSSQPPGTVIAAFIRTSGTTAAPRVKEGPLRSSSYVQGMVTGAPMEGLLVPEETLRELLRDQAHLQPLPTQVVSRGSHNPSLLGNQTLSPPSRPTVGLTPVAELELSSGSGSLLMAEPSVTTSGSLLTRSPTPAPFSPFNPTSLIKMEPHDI

On to GAAAAT, for which the binding signal was 1.07 fold enrichment (6-mer frequency, TF over GST control) with FEV; 1.16 fold enrichment (6-mer frequency, TF over GST control) with ETV5; 1.49 fold enrichment (6-mer frequency, TF over GST control) with HSF1; 1.09 fold enrichment (6-mer frequency, TF over GST control) with SPIC; 1.14 fold enrichment (6-mer frequency, TF over GST control) with ELF4; 1.01 fold enrichment (6-mer frequency, TF over GST control) with ELK4. For the same sequence, the binding signal with ETV2 was 1.17 fold enrichment (6-mer frequency, TF over GST control); with ELF3 it was 1.09 fold enrichment (6-mer frequency, TF over GST control); with CRX it was 1.2 fold enrichment (6-mer frequency, TF over GST control); with ETV1, 1.02 fold enrichment (6-mer frequency, TF over GST control); with ERF, 1.18 fold enrichment (6-mer frequency, TF over GST control); with ETV3L, 1.15 fold enrichment (6-mer frequency, TF over GST control). In addition, the binding signal with ETS2 is 1.13 fold enrichment (6-mer frequency, TF over GST control); in the experiment with SPDEF, 1.05 fold enrichment (6-mer frequency, TF over GST control); in the experiment with ETV7, 1.2 fold enrichment (6-mer frequency, TF over GST control); with ELF5, 1.17 fold enrichment (6-mer frequency, TF over GST control); in the experiment with ETV3 it was 1.07 fold enrichment (6-mer frequency, TF over GST control); in the experiment with ETV6, 1.19 fold enrichment (6-mer frequency, TF over GST control).
